Mtb hypoxia inh – PubChem AID 1159583. hit rate 0.1% among 300,000. M. tuberculosis hypoxia-regulated fluorescent reporter, fluorescence. fluorescence inhibition, % (test concentration not listed); in the data active = fluorescence inhibition mostly above about 23%, no sharp cut-off; inactive = mostly below about 17%
SARS 3CLpro inh – SARS-CoV 3CLpro protease inhibitors, primary screen, biochemical, quenched FRET; Replicase polyprotein 1ab (Severe acute respiratory syndrome coronavirus), P0C6X7; AID 1706, 2009; inhibition, % at 6 µM; hit rate 0.14% among 290,000; recombinant SARS-CoV 3CLpro, quenched FRET peptide cleavage; in the data active = inhibition above about 12%
BJeLR viability – MLPCN primary cell-based screen for lethality selective to Ras in HRASV12 cells; hit rate 0.17% among 300,000; BJeLR (HRASV12) viability, CellTiter-Glo ATP luminescence, 48 h; inhibition, % (test concentration not listed); in the data active = inhibition above about 50%
RecA intein inh – Mtb RecA intein splicing inhibitors, primary screen, biochemical, fluorescence, HTS | Protein RecA (Mycobacterium tuberculosis (strain ATCC 25618 / H37Rv)), P9WHJ3 | cell-free RecA intein splicing | inhibition, % (concentration not given with the values) | hit rate 0.75% among 290,000 | AID 2221, 2009; in the data active = inhibition above about 30%
PrPC TRFRET – inhibitors of human cell surface prion protein PrPC, primary screen, cell-based, TR-FRET | inhibition, % at 13.8 µM | TR-FRET read-out | hit rate 0.43% among 370,000 | AID 720596, 2013; in the data active = inhibition above about 24%
PrP UTR inh – inhibition of PrP 5' UTR reporter expression; cell-based PrP 5' UTR mRNA reporter, plate reader; inhibition, % (concentration not given with the values); hit rate 0.35% among 340,000; AID 488862, 2010; in the data active = inhibition above about 52%
PrP UTR cherry – prion 5' UTR mRNA inhibition, cherry-pick retest | shares compounds with PrP UTR inh | cell-based prion protein 5' UTR reporter, plate reader | inhibition, % at 2.5 µM | hit rate 48% among 1,100; in the data active = inhibition above about 54%
PrPC confirm – confirmation of inhibitors of cell surface human prion protein, confirmation, cell-based, TR-FRET; shares compounds with PrPC TRFRET; cell surface PrPC level; inhibition, % at 13.8 µM; hit rate 65% among 1,500; in the data active = inhibition above about 25%
LD9 tox – cytotoxicity in LD9 cells, cytotoxicity control for cell surface PrPc inhibitor project, cell-based, luminescence, high throughput; luminescence viability; hit rate 29% among 1,500; inhibition, % at 13.8 µM; AID 743201, 2013; shares compounds with PrPC TRFRET; in the data active = inhibition above about 9.5%
Hits are given with their value; i = inactive; nt = no result shown. The list is not random: actives were taken first. Their share in the collection is about 1.4%.

SMILES	Mtb hypoxia inh	SARS 3CLpro inh	BJeLR viability	RecA intein inh	PrPC TRFRET	PrP UTR inh	PrP UTR cherry	others
CCCc1[nH]nc2c1C(C1CCCCC1)C(C#N)=C(N)O2 (stereo not given)	i	i	i	i	i	i	nt
COCC(=O)NN=Cc1cccc(OC)c1OC/C=C/c1ccccc1	i	nt	nt	nt	nt	nt	nt
Cc1nn(C)c(C)c1/C=C(/C(=O)C(C)(C)C)n1cncn1	i	i	i	i	i	i	nt
Cn1nnnc1SCC(=O)N1CCN(S(=O)(=O)c2ccccc2)CC1	i	i	i	i	i	71	i
Cc1nn(-c2ccccc2Cl)c(Cl)c1/C=N/Nc1nc2ccccc2s1	nt	i	i	i	i	87	81
CC[C@]12C(=O)N(C)CC(C3C(=O)N(C)C(=O)C31)N2C(=O)c1ccc(F)cc1 (stereo not given in full)	i	nt	nt	nt	nt	nt	nt
Cc1ccccc1OCC(=O)NNC(=O)C1CCN(c2ncnc3sc(C)c(C)c23)CC1	i	nt	i	i	i	i	nt
C[C@H]1CCC/C=C/[C@@H]2C[C@H](O)C[C@H]2[C@H](O)/C=C/C(=O)O1	nt	nt	nt	nt	94.6	79.2	87.1	PrPC confirm=95.2;LD9 tox=i
Cc1nn(-c2ccccc2Cl)c(Cl)c1C=NNc1nc2ccccc2s1	i	nt	nt	nt	nt	nt	nt
Cc1ccc(NC(=O)C2CCN(C(=O)c3ccccc3C)CC2)nc1	i	nt	i	i	i	i	nt
CN(Cc1c(C(=O)NN=Cc2ccc(O)cc2)nnn1-c1nonc1N)C1CCCCC1	i	nt	nt	nt	nt	nt	nt
O=C1NCC(Cc2ccccc2)N(CCc2cccc(F)c2)C1=O (stereo not given)	i	nt	nt	nt	nt	nt	nt
CC(C(=O)Nc1ccccc1N1CCOCC1)N1C(=O)C2CC=CCC2C1=O (stereo not given)	i	nt	nt	nt	nt	nt	nt
CC1=CC2OC3CC4OC(=O)C=CC=CC(C(C)O)OCC(O)C(C)CC(=O)OCC2(CC1O)C4(C)C31CO1 (stereo not given)	nt	nt	nt	nt	88.1	95.3	95.3	PrPC confirm=98.8;LD9 tox=60.2
Cc1ccc(N(C(=O)CCC(=O)Nc2cc(C)on2)C(C(=O)NC2CCCC2)c2cccs2)cc1 (stereo not given)	nt	i	i	i	i	i	nt
COC(=O)c1cccc(NC(=O)/C=C/c2ccc3c(c2)OCO3)c1	i	i	i	i	i	65	i
Cc1nn(C(C)(C)C)c(C)c1/C=N/OC(=O)Nc1ccc(Cl)cc1	nt	i	i	i	i	94	93
O=C(c1ccc(C(F)(F)F)cc1)C1CCCN(C(=O)CCc2ccncc2)C1 (stereo not given)	i	i	i	i	i	i	nt
O=c1[nH]c2cc([N+](=O)[O-])ccc2c2ccc([N+](=O)[O-])cc12	nt	nt	nt	nt	i	88	i
O=C(NN=Cc1ccccc1Cl)c1[nH]c2ccc(Br)cc2c1-c1ccccc1	i	nt	nt	nt	nt	nt	nt
O=c1[nH]n(-c2ccccc2)c(=O)cc1Cl	i	nt	nt	nt	i	i	nt
O=C(CN1C(=O)c2ccccc2S1(=O)=O)c1ccc(F)cc1	i	i	i	i	i	62	i
N#Cc1c(NC(=O)CSc2ncn[nH]2)sc2c1CCCCC2	i	i	i	i	i	74	77
CC(=O)OC(C)(C)/C=C/C(=O)C(C)(O)C1[C@H](O)C[C@@]2(C)C3CC=C4C(CC[C@@H](O)C4(C)C)[C@]3(CO)C(=O)C[C@]12C (stereo not given in full)	i	i	i	i	30.2	80.7	90.0	PrPC confirm=32.9;LD9 tox=i
CC(=O)OC1C(O)C(C)OC(OC2C(OC(=O)C3CCC4C(C3)OC3(CC(OC(=O)/C=C/c5ccccc5)C(C)CO3)C43CO3)OC(C)C(O)C2OC(C)=O)C1O (stereo not given)	nt	nt	nt	nt	86.3	83.7	82.8	PrPC confirm=98.0;LD9 tox=66.7

Screening results as filed in PubChem BioAssay.
